Assay outcomes (PubChem BioAssay)
JMJD2E inh = JMJD2E (human) inhibition | B2RXH2 | JMJD2E catalytic domain, FDH-coupled NADH fluorescence (FDH is formaldehyde dehydrogenase) | Potency, µM (titrated, usually from 57.1 µM), for the others: top-dose activity change, negative = inhibition, most hits filed as inhibitors | 1.6% of 230,000 active | AID 2147;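 note: potency is the fitted concentration of half-maximal effect; 0% = wells with enzyme and -100% = buffer wells without enzyme; nearly all actives have a fitted effect of over 50% in size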
GoLoco inh red = inhibitors of human Gai1-RGS12 GoLoco interaction (red fluorophore); 0.44% of 230,000 active; Gai1:RGS12 GoLoco peptide FP, rhodamine, 10 min; AID 880; Potency, µM (titrated, usually from 61.6 µM), inactives show at the top dose activity, negative = inhibition, hits mostly inhibitors; active = well fitted inhibition curve with a large enough effect, not every such curve was filed as active; inactive = no such curve, though single readings can be large or run the other way; note: potency is the fitted concentration of half-maximal effect; nearly all actives have a fitted effect of over 30% in size
Target sequence (P63096 whole entry, looked up): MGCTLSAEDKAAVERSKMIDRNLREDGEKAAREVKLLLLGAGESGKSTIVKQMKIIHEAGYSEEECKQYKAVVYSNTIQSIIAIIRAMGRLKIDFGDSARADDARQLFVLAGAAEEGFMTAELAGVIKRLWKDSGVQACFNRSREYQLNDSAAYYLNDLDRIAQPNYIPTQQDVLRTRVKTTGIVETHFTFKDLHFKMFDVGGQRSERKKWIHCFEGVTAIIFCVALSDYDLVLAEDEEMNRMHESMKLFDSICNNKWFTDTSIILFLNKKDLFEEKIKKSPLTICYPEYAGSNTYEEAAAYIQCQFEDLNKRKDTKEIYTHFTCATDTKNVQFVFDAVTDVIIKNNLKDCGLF
ALDH1A1 block = ALDH1A1 (human) enzyme inhibition. P00352. Purified ALDH1A1, NADH fluorescence, propionaldehyde substrate. Potency, µM (highest dose often 75.3 µM), without a hit: at the top dose activity, negative = inhibition, most hits filed as inhibitors. 7.3% of 220,000 active. AID 1030;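 note: potency is the fitted concentration of half-maximal effect; plate controls were no enzyme wells and a reference inhibitor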
NPSR antag = blocks cAMP signaling of the human neuropeptide S receptor. AID 1461. Q6W5P4. Potency, µM (top dose mostly 38.3 µM), for the others: top-dose activity change, negative = inhibition, actives largely listed as inhibitors. CHO-NPSR cells, cAMP TR-FRET, antagonist mode. 1% of 220,000 active; active = well fitted curve in the direction sought with a large enough effect; inconclusive = small, poorly fitted or top-dose-only effect, or another doubt; inactive = no such curve, though single readings can be large; an effect the other way counts as inactive or inconclusive; note: potency is the fitted concentration of half-maximal effect; nearly all actives have a fitted effect of over 50% in size
Target sequence (Q6W5P4 whole entry, looked up): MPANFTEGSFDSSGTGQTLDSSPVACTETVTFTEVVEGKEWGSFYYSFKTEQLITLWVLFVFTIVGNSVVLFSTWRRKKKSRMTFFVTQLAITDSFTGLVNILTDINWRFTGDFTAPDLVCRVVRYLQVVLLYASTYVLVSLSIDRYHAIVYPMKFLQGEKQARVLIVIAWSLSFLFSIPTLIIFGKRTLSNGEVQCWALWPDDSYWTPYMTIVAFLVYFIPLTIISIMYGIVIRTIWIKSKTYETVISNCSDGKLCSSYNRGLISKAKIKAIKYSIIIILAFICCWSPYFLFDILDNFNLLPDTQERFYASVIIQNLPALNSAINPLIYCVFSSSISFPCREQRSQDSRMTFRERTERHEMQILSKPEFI
Coupling enz = coupling enzyme interference in Giardia aldolase counter-screen. 0.67% of 290,000 active. coupling enzyme system counterscreen, AmpLite Red fluorescence. activity change, negative = inhibition, % at 58.2 µM, hits read low. AID 2472; in the data active = activity change below about -30%
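Counterscreen lacking aldolase: glyceraldehyde-3-phosphate coupling-enzyme reagent preincubated 10 min at RT with compound (at 57.5 uM final), then substrate/coupling system with AmpLite Red added; fluorescence read at 525/598 nm after 20 min RT.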
Sfp PPTase inh = blocks B. subtilis Sfp PPTase activity; Potency, µM, inactives show largest response in the series, negative = inhibition, actives largely listed as inhibitors; Q9F4F7; 3.5% of 310,000 active; Biochemical Sfp PPTase activity, qHTS; active = well fitted curve in the direction sought with a large enough effect; inconclusive = small, poorly fitted or top-dose-only effect, or another doubt; inactive = no such curve, though single readings can be large; an effect the other way counts as inactive or inconclusive;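 note: the enzyme is Sfp with the accession as filed and its product quenches rhodamine fluorescence; potency is the fitted concentration of half-maximal effect; 0% = enzyme reaction without inhibitor and -100% = no enzyme wells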
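Fluorescence-quenching assay: 15 nM Sfp-PPTase preincubated 15 min at room temperature with compound, then 5 uM rhodamine-CoA and 12.5 uM BHQ-2-labelled YbbR peptide added. Fluorescence (ex 525/em 598 nm) read at start and after 30 min; difference gives rate.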
* hit, by the source's call; ? = inconclusive; · = no result shown; ! = not confirmed by another sample; [ ] = another dose, or the depositor's remark. In the library only some 8.5% were active in any assay of this set; here they are far more common. Unless noted, calls come from the whole dose curve; as a rule, active = well fitted inhibition curve with a large enough effect (not every such curve was filed as active); inconclusive = small, poorly fitted or top-dose-only effect, or another doubt; inactive = no such curve, though single readings can be large or run the other way. Unless noted, % is set by controls: 0 for no effect and ±100 for the full control effect.

SMILES | JMJD2E inh | GoLoco inh red | ALDH1A1 block | NPSR antag | Coupling enz | Sfp PPTase inh
COc1ccc(N(C(=O)Cn2nnc3ccccc32)C(C(=O)NCc2ccco2)c2ccncc2)cc1 (configuration not stated) | · | · | · | · | -0.5 | 16.4%
COc1cc(C(=S)N2CCCC2)ccc1OCC(N)=O | · | · | · | · | 0.4 | 1.9%
CC(=O)Nc1nc(-c2ccc3c(c2)CC(C)N3C(=O)C2CC2)c(C)s1 (configuration not stated) | · | · | · | · | -0.1 | 50.1µM*
COc1cccc(-c2nccc(N(C)Cc3ccco3)n2)c1 | · | 9.9% | ? | · | 0.0 | ?
CC(NCCC(c1ccccc1)c1ccccc1)c1ccccc1 (configuration not stated) | 3.6% | 8.1% | ? | ? | -0.9 | 25.1µM*!
CCN(CC(=O)Nc1c(F)cccc1F)C(=O)CSc1nc(C)cc(C)n1 | · | · | · | · | · | 9.9%
CCOC(=O)C1=C(C)N=c2s/c(=C\c3ccc(OCC(=O)O)cc3)c(=O)n2C1c1ccccc1 (configuration not stated) | · | · | · | · | 5.5 | -1.2%
O=C(O)c1cccc(S(=O)(=O)Nc2ccc3oc(=O)sc3c2)c1 | ? | -5.1% | 4.5% | -7.3%[46.1 µM] | 8.2 | 11.2µM*
O=C(COC(=O)C12CC3CC(CC(C3)C1)C2)Nc1ccc([N+](=O)[O-])cc1Br | 5.4% | -1.3% | -8.1% | -32.2% | -3.6 | -17.3%
Cc1ccc(NC(=O)c2cc(NC(=O)C3CC=CCC3C(=O)O)ccc2N2CCOCC2)cc1Cl (configuration not stated) | -1.9% | 5.8% | 1.78µM* | -16.2%[46.1 µM] | 5.3 | 9.6%
FC(F)(F)c1cnc(-c2cnc(-c3ccncc3)nc2)c(Cl)c1 | -3.9% | -1.8% | 17.8µM* | 15.1% | 2.2 | -3.4%
CC(=O)Nc1c(O)nc(SCC(=O)Nc2nnc(SCc3ccccc3)s2)[nH]c1=O | 7.4% | 0.4% | ? | 16.5% | 20.7 | 35.5µM*
COc1ccc(Cn2nnnc2CN(Cc2cc3ccc(C)cc3[nH]c2=O)C2CCCC2)cc1 | ? | 3.2% | 22.4µM* | ? | -1.6 | 7.2%
Cc1ccc(S(=O)(=O)NC(CC(=O)NCc2ccco2)c2ccco2)cc1 (configuration not stated) | -0.8% | -5.2% | 25.1µM* | -21.3%[46.1 µM] | 0.9 | -14.0%
O=C(Nc1ccccc1F)c1ccc(COc2ccc(Cl)cc2Cl)o1 | -8.6% | 5.2% | 28.2µM* | -5.4%[46.1 µM] | 3.2 | ?
COc1ccc(S(=O)(=O)N(C)c2ccc(C(=O)NCc3ccccn3)cc2)cc1OC | · | · | · | · | · | 8.6%
CSc1ccc(S(=O)(=O)NCCCOC(C)C)cc1 | 15.2% | 4.0% | ? | -3.2% | 3.2 | 15.9%
Cc1csc(/N=C/c2ccc([N+](=O)[O-])cc2)n1 | ? | -3.7% | 11.2µM* | 14.6% | 0.0 | 7.6%
O=C(O)[C@H]1CCc2ccc3ccccc3c2[C@H]1c1cccc2ccccc12 | · | 7.9%[14.2 µM] | 10.1%[13.5 µM] | · | · | ·
CCOCCOc1cccc(C(=O)NC(C)c2ccc3ccccc3c2)c1 (configuration not stated) | · | · | · | · | -1.8 | 7.7%
CCN(Cc1ccc(OC)c(F)c1)C(=O)C1CCCO1 (configuration not stated) | · | · | · | · | 0.4 | 8.2%
Nc1cc[n+](CC(=O)c2ccc3c(c2)OCCO3)cc1 | 5.2% | 1.9% | 3.5% | 29.2% | -0.5 | 14.6%
COc1ccc(NS(=O)(=O)c2ccc(-c3n[nH]c(=S)n3Cc3ccccc3)cc2)cc1 | 5.5% | 5.7% | · | -41.0% | -2.4 | -4.8%
COc1ccc(OCc2nn3c(Cn4cnc5ccccc54)nnc3s2)cc1 | -6.3% | -3.6% | 22.4µM* | -4.8%[46.1 µM] | 1.0 | 25.1µM*
Oc1ccccc1C(=S)N1CCCC1 | · | · | · | · | 2.5 | 50.1µM*
SMILES | JMJD2E inh | GoLoco inh red | ALDH1A1 block | NPSR antag | Coupling enz | Sfp PPTase inh
S=c1[nH]nc(-c2ccco2)n1/N=C/c1ccccc1Cl | 2.5% | · | 10µM* | 6.3%[46.1 µM] | 1.1 | ?
COc1ccc2nc(NC(=O)C3COc4ccccc4O3)sc2c1 (configuration not stated) | -28.8% | -4.4% | -5.9% | -2.3%[46.1 µM] | -1.4 | ?
O=C(c1ccco1)[C@@H]1[C@@H]2C(=O)N(c3ccc(Br)cc3)C(=O)[C@@H]2C2c3ccccc3C=CN21 (some centres not stated) | -4.6% | 132.0% | 11.2µM* | -24.9%[46.1 µM] | -39.8* | -26.0%
Cc1cc(C=O)c(C)n1-c1ccc(N2CCOCC2)cc1 | -1.0% | -4.7% | 3.16µM* | -2.5%[46.1 µM] | 2.8 | 13.8%
Cc1ccc(NC(=O)CSc2nnc(-c3n[nH]c4ccccc34)n2-c2ccccc2)c(C)c1 | -0.6% | 7.2% | 20µM* | -23.6% | -0.1 | 0.1%
Cc1cccn2c(=O)c3cc(C(=O)NC4CCCC4)c(=N)n(CCCN4CCOCC4)c3nc12 | · | · | · | · | -1.7 | 7.1%
O=C1CCCC(O)=C1Sc1ccccc1C(=O)O | 0.0% | -49.4% | -4.5% | 15.7% | 6.2 | 56.2µM*
CCOC(=O)c1c(NC(C)=O)sc2c1CCCNC2=O | 0.1% | · | 12.6µM* | -12.7%[46.1 µM] | 7.1 | 14.0%
Cc1ccc(-c2csc3nc4cc(C(N)=O)ccc4c(=O)n23)cc1 | ? | -6.2% | · | -33.5% | -0.4 | 79.4µM*
O=C(CCCCCN1C(=O)c2cccc3cccc(c23)C1=O)NO | · | 15.6% | ? | · | 1.1 | 4.1%
CCOC(=O)c1cc(-c2ccccc2)sc1N | -6.3% | -0.8% | 11.2µM* | 16.6%[46.1 µM] | 0.3 | 22.4µM*
O=C(NC1CCN(Cc2ccccc2)C1)c1ccc(Cc2nc3ccccc3[nH]2)cc1 (configuration not stated) | · | · | 2.8% | · | · | ·
O=C(OCC(=O)N1CCCC1)c1ccccc1O | · | · | · | · | 0.3 | 9.5%
CCCc1cc(=O)[nH]c(SCC(=O)Nc2sc3c(c2C#N)CCC(C)C3)n1 (configuration not stated) | -0.9% | 59.3% | 22.4µM* | -1.2% | 8.0 | -14.7%
CCC(=S)/C=C1\Sc2ccc3ccccc3c2N1CCCS(=O)(=O)O | -21.2% | -24.6% | -2.8% | -6.7%[46.1 µM] | -2.4 | 35.5µM*
CC(=O)Oc1cc2oc(=O)cc(C)c2cc1OC(C)=O | ? | 125.0% | ? | 0.1%[46.1 µM] | 0.7 | 79.4µM*
COc1ccc2[nH]c(C)c(C(=O)CN3CCc4cc(OC)c(OC)cc4C3)c2c1 | -2.3% | · | 10µM* | -20.7%[46.1 µM] | -6.7 | 16.3%
C/C=C/C=C/C(=O)Nc1nccs1 | -1.0% | 3.9% | -7.6% | 12.0% | -3.8 | 35.5µM*
COc1cccc(NC2c3ccccc3C(=O)N2Cc2ccco2)c1 (configuration not stated) | 0.6% | 4.7% | ? | -10.9%[46.1 µM] | -2.1 | ?
COC(=O)c1sccc1NC(=S)Nc1ccc(F)cc1F | -9.4% | 11.8% | -9.5% | 1.3% | 0.0 | -12.4%
Cc1ccc(N(C(=O)c2csnn2)C(C(=O)NC(C)(C)C)c2cccnc2)cc1 (configuration not stated) | -0.8% | 10.4% | 1.4% | -1.7% | 2.6 | 19.4%
C=CCn1c(SCC(=O)NCC2CCCO2)nc2scc(-c3ccccc3)c2c1=O (configuration not stated) | · | · | · | · | 1.1 | 11.4%
O=C(Nc1ccccc1)C1=C[C@H](c2ccc3c(c2)OCO3)C[C@H](OCCCCO)O1 | -3.4% | 9.8% | -1.1% | ? | -3.1 | -16.2%
N#CC1=C(N)NC(SCC(=O)O)=C(C#N)C12CCCC2 | ? | 31.6% | 5.62µM* | -14.6%[7.67 µM] | 6.2 | 56.2µM*
